The list is not random: actives were taken first. Their share in the collection is about 3.6%.
DAT uptake mod – changed hDAT dopamine uptake under cocaine IC80, either direction, primary screen, cocaine antagonist project, cell-based, LLC-PK1 hDAT, [14C]-dopamine uptake, MLSMR | AID 449768, 2010 | LLC-PK1 hDAT cells, [14C]-dopamine uptake with cocaine IC80; actives deviate in either direction | Sodium-dependent dopamine transporter (Homo sapiens), Q01959 | B-score at 10 µM | 1.3% of 110,000 active;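 active = Z score or B-score, a plate-position-corrected score, falls beyond the plate's 99.7% confidence bounds, in either direction; inactive = both scores lie inside the 99.7% bounds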;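 also: scored against the spread of the other compound wells on the same plate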
Target sequence (Q01959 whole entry, looked up): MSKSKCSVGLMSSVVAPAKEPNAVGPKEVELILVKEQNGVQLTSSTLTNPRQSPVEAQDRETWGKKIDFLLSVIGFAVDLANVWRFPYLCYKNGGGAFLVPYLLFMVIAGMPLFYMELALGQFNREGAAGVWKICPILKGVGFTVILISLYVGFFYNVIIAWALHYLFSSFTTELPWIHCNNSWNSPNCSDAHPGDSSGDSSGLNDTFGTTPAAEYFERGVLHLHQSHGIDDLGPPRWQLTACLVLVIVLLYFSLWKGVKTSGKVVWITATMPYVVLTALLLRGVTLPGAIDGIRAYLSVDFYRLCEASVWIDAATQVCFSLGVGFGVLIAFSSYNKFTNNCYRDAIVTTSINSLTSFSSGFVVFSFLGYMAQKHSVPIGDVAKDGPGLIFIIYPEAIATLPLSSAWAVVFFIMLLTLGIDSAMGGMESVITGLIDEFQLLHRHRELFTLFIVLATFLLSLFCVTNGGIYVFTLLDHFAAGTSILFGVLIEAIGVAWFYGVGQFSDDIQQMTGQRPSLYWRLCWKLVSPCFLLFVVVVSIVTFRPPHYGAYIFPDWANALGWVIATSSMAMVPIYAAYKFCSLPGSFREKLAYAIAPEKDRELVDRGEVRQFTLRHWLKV
WT yeast gro inh – growth inhibition of WT strain, primary screen, mitochondrial fusion inhibitor project, WT and mutant strains, chemical genetic. inhibition, % at 10 µM. mitochondrial fusion phenotypic screen. 2.1% of 190,000 active; in the data active = inhibition above about 58%; tested in S. cerevisiae
PTEN del growth – growth suppression of PTEN-null HCT116, primary screen, cell-based, CellTiter-Glo; 1.2% of 140,000 active; HCT116 PTEN-null viability, 60 h; stronger effect = lower value; AID 827, 2007; viability, % at 10 µM;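 active = viability at or below a set limit, 4 SD under the median of all tested compounds, cut at about 3.7% in these data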;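 also: PTEN knockout HCT116 line with beta catenin targeted HCT116 as companion control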
bCat KO growth – primary screen for growth suppressors in beta-catenin knockout HCT116 cells (colon tumor, human); HCT116 beta-catenin knockout viability, CellTiter-Glo, 60 h; stronger effect = lower value; viability, % at 10 µM; 1.5% of 140,000 active; AID 818, 2007;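 active = viability at or under a set limit, the compound median less 4 SD, cut at about 6% in these data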;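 also: 0% = Hyamine 1622 control at 20 µM and 100% = untreated cell control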
* marks the source's active call; other numbers are inactive results; · = no result shown.

SMILES	DAT uptake mod	WT yeast gro inh	PTEN del growth	bCat KO growth
COc1ccc(-c2nc3cc(NC(=O)c4ccc5c(c4)OCO5)ccc3o2)cc1	-9*	11	78	79
C=CCn1c(NC(C)c2cc(Cl)ccc2O)nc2ccccc21 (centres undefined)	·	25	65	65
CCCCN(C)C(=O)CCC(=O)Nc1ccc2nc(N3CCOCC3)cc(C)c2c1	2.5	10	95	90
COc1ccc(-c2nnc(SCc3nc4ccccc4s3)n2C(C)C)cc1	3.9*	-6	81	83
O=C(c1ccc(Br)s1)N1CCN(C/C=C/c2ccccc2)CC1	0.57	23	75	64
CCN(CC)CCCNC(=O)c1cc2c(-c3ccc(Cl)cc3)nn(C)c2s1	0.24	2	1.6*	0.8*
Cc1cc(N2CCN(S(=O)(=O)c3ccc(Cl)c(Cl)c3)CC2)c2ccccc2n1	·	69*	·	·
O=C(Cn1cnc2ccccc21)Nc1ccc(SC(F)F)cc1	·	-4	·	·
CN(C)CCN(C)Cc1ccccc1Sc1cccc2ccccc12	·	50	1.5*	1.2*
C=CCn1c2ccccc2c2nnc(SCCCn3c(=O)[nH]c4ccccc43)nc21	3.7*	-4	60	66
O=C1c2c(O)cc(O)cc2O[C@@]12c1c(cc(O)c3c1O[C@H](c1ccc(O)cc1)[C@@H](O)C3)O[C@@H]2c1ccc(O)cc1	2.2*	-18	98	101
CC(NCc1ccc(F)cc1)C(=O)NC1CCCCC1 (centres undefined)	·	-13	·	·
OCCN1CCN(c2ncnc3c2c(-c2ccccc2)cn3-c2ccc(Br)cc2)CC1	·	85*	·	·
N=c1ccn(CC(=O)c2ccc(-c3ccccc3)cc2)cc1	·	66*	·	·
COc1ccc(C(C)=O)cc1CSc1nc2ccccc2c(=O)n1-c1ccccc1	·	33	46	66
Cc1ccc(C(=O)NCCN2C3=NC[C@H](Cc4ccc(O)cc4)N3C[C@H]2Cc2ccc(O)cc2)cc1Br	0.43	·	·	·
C/C(=N\NC(=O)c1cc(-c2cccc([N+](=O)[O-])c2)n[nH]1)c1ccccc1O	·	4	2.9*	9
O=C1CCCC2=C1C(c1ccccn1)Nc1ccc(C(=O)c3ccccc3)cc1N2 (centres undefined)	·	-4	82	90
COc1ccc(NC(=O)N2c3ccccc3CC2C)cc1OC (centres undefined)	0.84	95*	92	92
O=C1Nc2ccccc2OCc2c1cccc2[N+](=O)[O-]	·	-6	·	·
COc1cc(NC(=O)c2ccc(Cl)cc2)c(OC)cc1NC(=O)CN1CCCCC1	·	14	·	·
COc1ccc(O)c(-c2c(-c3ccc(Cl)cc3)n[nH]c2C)c1	3.7*	0	86	86
COCCOc1ccc(C(F)(F)F)cc1NC(=O)c1ccccc1F	·	-6	98	98
COc1ccc(O)c(/C=N/Nc2nc3ccccc3[nH]2)c1	·	8	·	·
COc1ccc(C(NC(C)=O)c2ccc3cccnc3c2O)c(OC)c1 (centres undefined)	1*	1	2.5*	3.7*
SMILES	DAT uptake mod	WT yeast gro inh	PTEN del growth	bCat KO growth
COCOc1cc(O)c(C(=O)/C=C/c2ccccc2)c(OCOC)c1	-0.94	·	·	·
O=C(CN(C(=O)CCC(=O)Nc1nccs1)c1ccc(F)cc1)NCc1ccco1	-2.8*	-8	96	104
Cc1nnc(NC(=O)c2nn(CC(C)C)c(=O)c3ccccc23)s1	·	3	·	·
Cc1noc(C)c1S(=O)(=O)NCC(=O)O	2.3*	14	99	94
COc1ccc(Nc2c3c(nc4c(-c5ccccc5)c(C)nn24)CCC3)cc1	·	62*	74	78
CC(NC(=O)c1ccc(F)cc1)c1ccc2c(c1)CCCC2 (centres undefined)	0.23	6	83	89
Cc1cc(C)n(-c2nc(SCCN(C)C)c3c4c(sc3n2)CCCC4)n1	3*	-7	2.0*	3.0*
Cc1cc(N2CCOCC2)n2nc(C)c(-c3ccccc3)c2n1	0.24	4	78	80
CCCCc1ccc(NC(=S)NCc2ccc(OC)cc2)cc1	·	72*	·	·
Cc1ccccc1S(=O)(=O)Cc1ccc(C(=O)NCc2cccs2)o1	-8.4*	8	91	93
Cc1ccc(S(=O)(=O)NC(=O)c2cc(C)n(-c3ccc(N(C)C)cc3)c2C)cc1	·	21	90	94
O=C(NCc1ccco1)c1cc(-c2ccccc2)on1	-0.84	60*	88	84
COc1ccc(CNC(=O)COC(=O)[C@H](Cc2c[nH]c3ccccc23)NC(=O)c2cccs2)cc1	·	-9	79	85
COc1ccc(CC(=O)OCc2cc(=O)n3cc(Br)ccc3n2)cc1OC	·	-2	·	·
O=c1cc(C(F)(F)F)[nH]c2c(C(F)(F)F)cccc12	-1.2	78*	78	82
CC1(C)CC(c2nc(-c3ccc(Cl)cc3)cs2)CCS1 (centres undefined)	-0.75	66*	101	94
Nc1c(N(C(=O)Nc2ccc(Cl)c(Cl)c2)C2CCCC2)c(=O)[nH]c(=O)n1Cc1ccccc1	·	-11	1.4*	1.4*
Cc1ccc(CNCc2cc3c(C(C)(C)C)nn(-c4ccccc4)c3[nH]c2=O)cc1	1.7	15	5	3.7*
O=C(OCc1ccc([N+](=O)[O-])cc1)C1CCN(S(=O)(=O)c2ccccc2)CC1	·	10	104	103
CC(CCc1ccco1)NC(=O)c1cccc2c1C(=O)N(C1CCCCC1)C2 (centres undefined)	·	60*	·	·
C=CCc1cccc2cc(C(=O)Nc3ccc(S(=O)(=O)Nc4nnc(CC)s4)cc3)c(=O)oc12	·	-11	97	93
Cc1ccc(C)c(NC(=S)c2ccccn2)c1	1.1	64	3.8*	2.7*
NCCCn1cnc2ccccc21	·	1	·	·
CN1CCN(C(=S)NC(=O)c2ccc(C(C)(C)C)cc2)CC1	·	-10	105	98
O=[N+]([O-])c1ccc(O)c(/C=N/Nc2nc3ccccc3[nH]2)c1	·	-7	5	4.2*
SMILES	DAT uptake mod	WT yeast gro inh	PTEN del growth	bCat KO growth
COc1n[nH]c(C(=O)Nc2nc3ccccc3s2)c1[N+](=O)[O-]	·	27	·	·
CCOC(=O)c1cnn(-c2sc(C(=O)OCC)c(C)c2C(=O)OCC)c1N	-2.5*	·	·	·
Cc1ccc(OCc2nnc(SCC(=O)c3ccccc3)n2-c2ccccc2)cc1	0.82	56	74	79
CCOC(=O)c1c(-c2cccs2)csc1NC(=O)C(C)(C)C	-0.89	60*	83	79
CC1CN(C(=O)c2ccc(N3CCCCC3)c([N+](=O)[O-])c2)CC(C)O1 (centres undefined)	·	13	99	103
CCCCN1C(=O)C2Cc3c([nH]c4ccccc34)CN2C1=S (centres undefined)	·	21	·	·

Source: PubChem
